Hit rate of the full screen: of about 290,000 compounds, about 3,100 (1.1%) were called active. Cut-off read from the data, not from the text of the source: active = inhibition above about 16% (passing the limit was not always enough); inactive = the rest. The entries come from a sample that favours actives as a whole.
molecular target: Neuropeptides B/W receptor type 1 (Homo sapiens) (UniProt P48145); test: blockers of human neuropeptide B/W receptor 1 – cell-based, fluorescence, single concentration, primary screen (AID 1861); conditions: GPR7-expressing cells, fluorescence antagonist assay; at 4.4 µM; active compounds read high;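 note: cells stimulated with the agonist NPW; 0% = agonist with vehicle and 100% = vehicle without agonist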
Sequence (P48145 whole entry, looked up): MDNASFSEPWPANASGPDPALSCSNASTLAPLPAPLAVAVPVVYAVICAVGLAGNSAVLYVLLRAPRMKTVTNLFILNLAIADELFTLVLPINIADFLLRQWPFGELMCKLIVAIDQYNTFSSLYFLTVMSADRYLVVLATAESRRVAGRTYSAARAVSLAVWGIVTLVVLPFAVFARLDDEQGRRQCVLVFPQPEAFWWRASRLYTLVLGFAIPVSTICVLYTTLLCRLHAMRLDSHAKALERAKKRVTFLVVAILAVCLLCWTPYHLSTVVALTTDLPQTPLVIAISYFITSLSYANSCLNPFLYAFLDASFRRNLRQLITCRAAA

inhibition, inactive:
Cc1cccc(NS(=O)(=O)c2ccc([N+](=O)[O-])cc2)n1 17.4%, CC(C)OC(=O)CN1C(=O)C(=O)c2ccccc21 -2.31%, CCOCCCn1c(SCC(=O)Nc2cc(OC)ccc2OC)nc2ccccc2c1=O -10.2%, O=C(N/N=C/c1ccccc1O)C1CCCC1 -6.49%, Cc1nn(-c2ccccc2)c2c1c(C)c(CCC(=O)NCC1CCCO1)c(=O)n2C (configuration not stated) -15.7%, COCc1ccc(C(=O)NC2CC(C)(C)Cc3c2cnn3-c2ccc(C)cc2)o1 (configuration not stated) -0.16%, CS(=O)(=O)c1ccc(Cl)c(NC(=O)Nc2ccccc2)c1 4.03%, CN(C)S(=O)(=O)c1ccc(C(=O)NCCN=C2NS(=O)(=O)c3ccccc32)cc1 -2.36%, CC1C=CCC2C(=O)N(c3cccc(C(=O)N4CCCCCC4)c3)C(=O)C12 (configuration not stated) 3.08%, Cc1ccc(S(=O)(=O)N2CCC(C(=O)N[C@@H](C)C(=O)NCc3ccco3)CC2)cc1 2.63%, CN(C)/C=N/c1cc(=O)n(C)c(=O)n1CC1CC1 -1.62%, Cc1ccccc1CSCCNC(=O)c1ccc(N(C)S(=O)(=O)c2ccccc2)cc1 1.47%, Nc1nnn(CC(=O)N/N=C/c2ccc(O)cc2)n1 5.08%, S=C(NCCC1=CCCCC1)Nc1ccccc1 8.55%, CC(Cc1cccs1)N(Cc1ccc(Cl)cc1)C(=O)c1ccncc1 (configuration not stated) 14.5%, CC(=O)N1c2ccc(S(=O)(=O)N3CCC(C(=O)NCc4ccc(F)cc4)CC3)cc2CC1C (configuration not stated) -4.2%, COc1cccc(N2CCN(c3ccc4nnc(CCC(=O)N5CCN(C)CC5)n4n3)CC2)c1 -14.2%, COc1ccccc1C(=O)OCC(=O)NCCNC(=O)COC(=O)c1ccccc1OC 1.57%, N=C1C(c2nc3ccccc3s2)=C(O)CN1NC(=O)c1ccc([N+](=O)[O-])cc1 2.09%, Cc1cccc(Oc2c([N+](=O)[O-])c(=O)n(C)c3ccccc23)c1 -3.17%, CCOc1ccc(N=C2SC(C(=O)O)CC(=O)N2C)cc1 (configuration not stated) -6.69%, COc1ccc(C(C(=O)NC2CCCCC2)N(C(=O)Cc2c[nH]c3ccccc23)c2ccccc2)cc1OC (configuration not stated) -5.99%, CS(=O)(=O)Nc1cccc(C2=NN(C(=O)c3cccc(F)c3)C(c3cccs3)C2)c1 (configuration not stated) 19.9%, CC(C)NC(=O)C(c1ccc(F)cc1)N(C(=O)CCC(=O)Nc1ccccn1)c1ccccc1F (configuration not stated) -14.6%, COc1ccc(-c2cn(-c3ccc(OC)cc3)c(=S)[nH]2)cc1 10.2%, COc1cccc(N(CC(=O)Nc2cccc(N(C)S(C)(=O)=O)c2)S(C)(=O)=O)c1 -7.36%, Cc1cccc(NC(=O)C(C)SCc2ccccc2)c1 (configuration not stated) -8.07%, O=C(Nc1ccc(-c2ccc3nncn3n2)cc1)C1CCCCC1 -11.2%, CCN(CC)CCCNC(=O)CCn1nc(-c2ccc(Cl)cc2)ccc1=O 11%, CC1C(=O)Nc2ccccc2N1C(=O)c1ccc(F)cc1F (configuration not stated) -4.79%, CN(C)CCNc1ccc(-c2n[nH]c(=O)c3ccccc23)cc1[N+](=O)[O-] -19.5%, Cc1ccc(S(=O)(=O)N2CCC(C)CC2)cc1C(=O)NCc1ccccn1 -11.1%, CCOc1ccc(Cn2nnc(C(=O)Nc3ccc(OC)cc3OC)c2N)cc1 17.7%, Cc1cccc2c1N(CC(=O)OC(C)C)C(=O)C2=O -5.53%, Cc1ccc(CN2CCNC(=O)C2CC(=O)NCc2csc(C(C)C)n2)cc1 (configuration not stated) 7.42%, COCCn1nnnc1C(c1cc2ccc(OC)cc2[nH]c1=O)N1CCc2ccccc2C1 (configuration not stated) 17.6%, O=C(CSc1nnnn1C1CCCC1)N1CCCCC1 0.56%, CN(C)c1nc(=Nc2cccc(Cl)c2)ss1 -8.61%, CCN(CC)S(=O)(=O)c1ccc(N2CCN(C)CC2)c(NC(=O)Nc2ccccc2F)c1 6.45%, COc1ccccc1CNC(=O)c1ccc(N(C)S(=O)(=O)c2ccc(C)cc2)cc1 -3.56%, COc1ccccc1N1CCN(C(=O)c2ccc(NC3=NC4CS(=O)(=O)CC4S3)cc2)CC1 (configuration not stated) -7.21%, O=C(CN1C(=O)S/C(=C\c2ccccc2F)C1=O)NCCCn1ccnc1 -12%, CCCCNC(=O)CSc1nc2ccc(NC(=O)CSc3nnc(N)s3)cc2s1 -5.46%, CC(Oc1cccc(Cl)c1)C(=O)NC1CC(C)(C)NC(C)(C)C1 (configuration not stated) -7.54%, Cc1cc(C)cc(NC(=O)C2CCCN(S(=O)(=O)c3ccc4[nH]c(=O)ccc4c3)C2)c1 (configuration not stated) -6.12%, O=C(Nc1nc2ccc([N+](=O)[O-])cc2s1)c1ccc(S(=O)(=O)N2CCCc3ccccc32)cc1 -16.1%, C=C(C)C(=O)Nc1cccc(C(C)=O)c1 -8.07%, COc1ccc(NC(=O)CSCc2ccc([N+](=O)[O-])cc2)cc1OC -12%, CCCCOC(=O)Cn1c(=N)n(CCN(CC)CC)c2ccccc21 2.44%, Cc1cc(S(=O)(=O)c2cc3ccc(O)c(C)c3oc2=O)ccc1F -15%, CCCC(=O)N1CCc2[nH]c3ccccc3c2C1 1.42%, CCC(Cc1ccccc1)NC(=O)C1CCCCC1 (configuration not stated) -7.32%, Cc1nn(CC(=O)NCC2CCCO2)c(=O)c2cc3ccccc3n12 (configuration not stated) 2.04%, CCOc1ccc(-n2c(SCC(=O)Nc3cc(C(=O)O)ccc3Cl)nc3ccccc3c2=O)cc1 2.21%, CCOc1ccc(NC(=O)CN2CCN(CC(=O)Nc3ccc(OC)cc3)CC2)cc1 2.08%, CN(c1ccc(C(=O)NCCC2=CCCCC2)cc1)S(C)(=O)=O 10.7%, COc1cccc2cc(C(N)=O)/c(=N\NC(=O)c3ccccc3)oc12 20.9%, Cc1ccc(-c2c[n+](CC(=O)Nc3ccccc3)c3n2CCC3)cc1 -3.52%, Cc1cc(C)cc(N(CC(=O)NC2CCCC2)C(=O)CCC(=O)Nc2nccs2)c1 4.8%, O=C(Cn1cnc2ccccc21)Nc1ccccc1-c1ccccc1 -5.35%, COC(=O)c1ccccc1NC(=O)CSc1n[nH]c(-c2ccncc2)n1 -2.88%, COc1ccc(C2=NN(C(=O)c3ccccc3C(=O)O)C(c3ccccc3O)C2)cc1 (configuration not stated) 1.53%, CCc1ccc(N(C(=O)c2csnn2)C(C(=O)NC2CCCCC2)c2cccnc2)cc1 (configuration not stated) 16.5%, Cc1ccc(OCC(=O)NC(C)c2ccccc2)c([N+](=O)[O-])n1 (configuration not stated) -17%, O=C1CSC(c2ccccc2)N1c1nc(-c2ccc(Cl)cc2Cl)cs1 (configuration not stated) -0.11%, COc1ccc2cc(C(=O)NCC3CCCO3)[nH]c2c1 (configuration not stated) -1.93%, O=C(NCCCN1CCCCC1)c1ccc2c(c1)NC(=O)C(N1CCOCC1)S2 (configuration not stated) -14.1%, Cc1occc(=O)c1OCc1c(Cl)cccc1Cl -7.63%, CN(Cc1ccccc1)c1nc2c(c(=O)[nH]c(=O)n2C)n1CCSc1nc2ccccc2[nH]1 -4.5%, COc1ccc(/C=N/NC(=O)C2CC2)c(OC)c1OC -4.35%, COc1ccc(N2C(=O)c3ccccc3NC2c2ccc(OC)c(CN3CCOCC3)c2)cc1 (configuration not stated) -11.4%, CCN(CC)S(=O)(=O)c1ccc(NC(=O)c2cnc(C)cn2)cc1 -18.4%, O=C(COC(=O)c1cccs1)Nc1ccccc1Cl -12.8%

inhibition, active:
Cc1ccc2[nH]cc(CCNC(=O)c3ccc([N+](=O)[O-])cc3)c2c1 25%, Cc1ccc(CNC(=O)C2CCN(S(=O)(=O)c3ccc4nc5c(c(C(=O)O)c4c3)CC(C)CC5)CC2)cc1 (configuration not stated) 27.2%, COc1ccc(NC(=O)/C(Cl)=C(/Cl)S(=O)Cc2ccc(C)cc2)cn1 (configuration not stated) 57.6%, CC1CN(C(=O)CCC(=O)NCCCN2CCC(Cc3ccccc3)CC2)c2cc(Cl)ccc2O1 (configuration not stated) 25.7%, COc1ccc(OC)c(C(c2nnnn2C(C)(C)C)N2CCc3ccccc3C2)c1 (configuration not stated) 24%, Cn1c(=O)c([N+](=O)[O-])c(Oc2ccccc2)c2ccccc21 101%, O=C(NCCNc1ccc([N+](=O)[O-])cc1Cl)c1ccccc1F 33.5%, CS(=O)(=O)Nc1cccc(C2=NN(S(=O)(=O)c3ccccc3)C(c3cccs3)C2)c1 (configuration not stated) 30%, Cc1cccc(-c2nc3ccc(C(=O)NCCN4CCN(C)CC4)cc3nc2-c2cccc(C)c2)c1 31.6%, COc1ccc(CC(=O)Nc2cc(S(=O)(=O)N3CCCCC3)ccc2N2CCN(C)CC2)cc1 19.6%, COc1ccc(CS(=O)/C(Cl)=C(/Cl)C(=O)Nc2ccc(OC)nc2)cc1 (configuration not stated) 24.2%, CCOCC(=O)Nc1ncc(S(=O)(=O)c2ccc([N+](=O)[O-])cc2)s1 19.5%, Oc1cccc(/C=N/Nc2ccc(Cl)nn2)c1O 43.7%, CS(=O)(=O)N(Cc1ccc(Cl)cc1)c1ccc(C(=O)NCCSCc2ccco2)cc1 30.2%, Fc1ccc(-c2ccc(-c3nn4c(-c5ccco5)nnc4s3)o2)cc1 29%, Clc1ccc(C2CC(c3cccs3)n3ncnc3N2)cc1Cl (configuration not stated) 24.9%, Clc1ccc(-c2cc(C3CCNCC3)[nH]n2)c(Cl)c1 28.3%, CC(C)(C)NCc1cc(Br)ccc1OC1CCCC1 22.3%, O=C(Nc1nc(-c2ccc3c(c2)OCO3)cs1)c1ccncc1 31.8%

Source: PubChem BioAssay AID1861 (The Scripps Research Institute Molecular Screening Center, 2009)
